Experimental data reported in PubChem BioAssay AID1159580 (chemical genetic matrix, 2015).
The whole screen tested about 5,500 compounds, of which about 2,000 (36%) were called active. Inconclusive results (about 18%) are left out. Rule as the data show it: active = normalized growth mostly below about 0.91 (no sharp cut-off); inconclusive = no clear call, values can overlap the other calls; inactive = mostly above about 0.92. Some of the results follow.

Assay: chemical genetic growth profiling, strain panel (AID 1159580);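 also: tested at 20 µM; growth read once vehicle control cultures reached saturation at 30 °C; 1 = growth at the plate median or of vehicle wells; lower values mean less growth of the strain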
Settings: S. cerevisiae deletion strains, growth OD
[1] = locus YBL105C, strain PKC1, active compounds read low
[2] = locus YBR135W, strain CKS1, active compounds read low
[3] = locus YBR136W, strain MEC1, active compounds read low
[4] = locus YDL017W, strain CDC7, active compounds read low
[5] = locus YDL108W, strain KIN28, active compounds read low
[6] = locus YDL214C, strain PRR2, active compounds read low
[7] = locus YDR052C, strain DBF4, active compounds read low
[8] = locus YDR226W, strain ADK1, active compounds read low
[9] = locus YDR477W, strain SNF1, active compounds read low
[10] = locus YER123W, strain YCK3, active compounds read low
[11] = locus YER133W, strain GLC7, active compounds read low
[12] = locus YFL029C, strain CAK1, active compounds read low
[13] = locus YFR003C, strain YPI1, active compounds read low
[14] = locus YFR019W, strain FAB1, active compounds read low
[15] = locus YFR028C, strain CDC14, active compounds read low
[16] = locus YGR040W, strain KSS1, active compounds read low
[17] = locus YGR052W, strain FMP48, active compounds read low
[18] = locus YGR092W, strain DBF2, active compounds read low
[19] = locus YHR030C, strain SLT2, active compounds read low
[20] = locus YHR079C, strain IRE1, active compounds read low
[21] = locus YHR082C, strain KSP1, active compounds read low
[22] = locus YHR205W, strain SCH9, active compounds read low
[23] = locus YIL147C, strain SLN1, active compounds read low
[24] = locus YJL095W, strain BCK1, active compounds read low
[25] = locus YJL157C, strain FAR1, active compounds read low
[26] = locus YJR016C, strain ILV3, active compounds read low
[27] = locus YJR066W, strain TOR1 (second series), active compounds read low
[28] = locus YJR066W, strain TOR1, active compounds read low
[29] = locus YKL048C, strain ELM1, active compounds read low
[30] = locus YKL067W, strain YNK1, active compounds read low
[31] = locus YKL101W, strain HSL1, active compounds read low
[32] = locus YLR113W, strain HOG1, active compounds read low
[33] = locus YLR133W, strain CKI1, active compounds read low
[34] = locus YLR403W, strain SFP1, active compounds read low
[35] = locus YML070W, strain DAK1, active compounds read low
[36] = locus YMR205C, strain PFK2 (second series), active compounds read low
[37] = locus YNL006W, strain LST8, active compounds read low
[38] = locus YNL020C, strain ARK1, active compounds read low
[39] = locus YNL161W, strain CBK1, active compounds read low
[40] = locus YNL183C, strain NPR1, active compounds read low
[41] = locus YNL222W, strain SSU72, active compounds read low
[42] = locus YNL307C, strain MCK1 (second series), active compounds read low
[43] = locus YOL136C, strain PFK27, active compounds read low
[44] = locus YOR061W, strain CKA2, active compounds read low
[45] = locus YOR119C, strain RIO1, active compounds read low
[46] = locus YOR231W, strain MKK1, active compounds read low
[47] = locus YOR329C, strain SCD5, active compounds read low
[48] = locus YPL031C, strain PHO85, active compounds read low
[49] = locus YPL153C, strain RAD53, active compounds read low
[50] = locus YPL204W, strain HRR25, active compounds read low
[51] = locus YPL209C, strain IPL1, active compounds read low
[52] = locus YPL256C, strain CLN2, active compounds read low
[53] = locus YPR025C, strain CCL1, active compounds read low
[54] = locus YPR111W, strain DBF20, active compounds read low
[55] = strain NNK1, active compounds read low

Measured: normalized growth

Clc1ccc(-c2cnc(Nc3cc(Cl)cc(Cl)c3)s2)cc1
inactive: [3] 0.956 | [4] 0.972 | [5] 0.972 | [7] 0.965 | [8] 0.964 | [13] 0.97 | [15] 0.966 | [23] 0.961 | [53] 0.927 | [55] 0.967
active: [1] 0.63 | [2] 0.869 | [6] 0.134 | [9] 0.119 | [10] 0.158 | [11] 0.12 | [12] 0.514 | [14] 0.175 | [16] 0.142 | [17] 0.132 | [18] 0.148 | [19] 0.117 | [20] 0.204 | [21] 0.126 | [22] 0.0742 | [24] 0.16 | [25] 0.149 | [26] 0.791 | [27] 0.116 | [28] 0.109 | [29] 0.215 | [30] 0.164 | [31] 0.174 | [32] 0.163 | [33] 0.117 | [34] 0.0226 | [35] 0.166 | [36] 0.16 | [37] 0.679 | [38] 0.133 | [39] 0.529 | [40] 0.136 | [41] 0.608 | [42] 0.225 | [43] 0.147 | [44] 0.135 | [45] 0.46 | [46] 0.229 | [47] 0.781 | [48] 0.148 | [49] 0.136 | [50] 0.13 | [51] 0.625 | [52] 0.196 | [54] 0.674

Clc1cccc(Nc2ncc(-c3ccc4c(c3)OCCCO4)s2)c1
active: [19] 0.67 | [32] 0.682 | [52] 0.717
inactive: locus YAR019C, strain CDC15, active compounds read low 0.978 | [1] 0.989 | [2] 0.981 | [3] 0.98 | locus YBR160W, strain CDC28, active compounds read low 0.983 | [4] 0.988 | locus YDL028C, strain MPS1, active compounds read low 0.956 | locus YDL101C, strain DUN1, active compounds read low 1 | [5] 0.978 | locus YDL132W, strain cdc53, active compounds read low 0.986 | [6] 0.893 | [7] 0.986 | locus YDR054C, strain cdc34, active compounds read low 0.989 | [8] 0.988 | [9] 0.909 | [10] 0.864 | [11] 0.892 | locus YFL009W, strain cdc4, active compounds read low 0.99 | [12] 0.977 | [13] 0.985 | [14] 0.898 | [15] 0.963 | [16] 0.905 | [17] 0.862 | [18] 0.88 | [20] 0.663 | [21] 0.951 | [22] 0.824 | [23] 0.973 | [24] 0.731 | locus YJL128C, strain PBS2, active compounds read low 0.951 | [25] 0.894 | [26] 0.994 | [27] 0.902 | [28] 0.95 | [29] 0.965 | [30] 0.927 | [31] 0.923 | locus YKL193C, strain SDS22, active compounds read low 0.985 | locus YKL203C, strain TOR2, active compounds read low 1.01 | [33] 0.866 | [34] 0.881 | [35] 0.872 | locus YMR001C, strain CDC5, active compounds read low 0.984 | [36] 0.894 | locus YMR277W, strain FCP1, active compounds read low 0.968 | [37] 0.995 | [38] 0.86 | [39] 0.982 | [40] 0.799 | locus YNL207W, strain RIO2, active compounds read low 0.987 | [41] 0.98 | [42] 0.864 | locus YOL078W, strain AVO1, active compounds read low 0.972 | [43] 0.873 | [44] 0.86 | [45] 0.953 | [46] 0.759 | [47] 0.984 | [48] 0.889 | [49] 0.872 | [50] 0.86 | [51] 0.983 | [53] 0.968 | locus YPR106W, strain ISR1, active compounds read low 0.971 | [54] 0.959 | [55] 0.974 | strain TSCII, active compounds read low 0.971
